# Screening data: PubChem, National Center for Advancing Translational Sciences (NCATS)
# The list is not random: actives were taken first. Their share in the collection is about 6.8%.
# PINK1 modulator: A Quantitative High throughput Screen to Identify Chemical Modulators of PINK1 Expression; actives 0.2% (n = 410,000); AID 624263, 2012; Potency, µM (series often up to 76.6 µM), for inactives: top-dose activation (PINK1 increase), usual class: activators; PINK1 immunofluorescence, high-content cytometry, 24 h; active = well fitted activation curve with a large enough effect; inconclusive = small, poorly fitted or top-dose-only effect; cell line not stated here; note: % of control where 0% means no effect; nearly all actives have a fitted effect of over 65% in size
#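 Decision-based qHTS: stable cells, 24 h exposure to five compound concentrations, CCCP as control. Fixed cells stained for PINK1 plus nuclear, mitochondrial and cell markers, cytometer read.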
# KB-3-1 tox: qHTS assay for MDR1-selective chemotherapeutics: Primary screen using the parental adenocarcinoma cell KB-3-1; KB-3-1 viability, CellTiter-Glo ATP luminescence, 72 h; Potency, µM (series often up to 46.1 µM), most hits filed as cytotoxic; actives 1.4% (n = 400,000); AID 1347075, 2019; note: % is set by controls: 0 for no effect and ±100 for the full control effect; nearly all actives have a fitted effect of over 60% in size
#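 72 h, 37 °C compound treatment of KB-3-1 parental cells; CellTiter-Glo added, 10 min, luminescence read. Data corrected against DMSO-only plates and normalized before curve fitting.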
# SW480 rerep: A quantitative high throughput screen for small molecules that induce DNA re-replication in SW480 colon adenocarcinoma cells; AID 624297, 2012; SW480 DNA re-replication, Hoechst DNA content imaging, 48 h; Potency, µM (series often up to 46.1 µM), for the others: top-dose re-replication activation, most hits filed as activators; actives 1.8% (n = 340,000); note: % of control where 0% means no effect; nearly all actives have a fitted effect of over 55% in size
#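 Compounds, transferred as 23 nL by pin tool, were incubated with cells for 48 hr; DNA content per nucleus was then quantified by Hoechst staining and fluorescence plate imaging.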
# PTAP TSG101 blk: qHTS Assay for Iinhibitors of HIV-1 Budding by Blocking the Interaction of PTAP/TSG101 | Tumor susceptibility gene 101 protein (Homo sapiens), Q99816 | Fluorescence polarization, FITC-PTAP peptide / Tsg101 binding | Potency, µM (doses to about 115 µM), inactives show top-dose activity change, negative = inhibition, most hits filed as inhibitors | 340,000 tested, under 10 active | AID 493005, 2010; active = well fitted inhibition curve with a large enough effect in the main read-out, with a control signal flat, not every such curve was filed as active; inconclusive = small, poorly fitted or top-dose-only effect, or effect the other way, or a change in a side signal; inactive = no such curve, though single readings can be large or run the other way; note: % of control where 0% means no effect
# Target sequence (Q99816 whole entry, looked up): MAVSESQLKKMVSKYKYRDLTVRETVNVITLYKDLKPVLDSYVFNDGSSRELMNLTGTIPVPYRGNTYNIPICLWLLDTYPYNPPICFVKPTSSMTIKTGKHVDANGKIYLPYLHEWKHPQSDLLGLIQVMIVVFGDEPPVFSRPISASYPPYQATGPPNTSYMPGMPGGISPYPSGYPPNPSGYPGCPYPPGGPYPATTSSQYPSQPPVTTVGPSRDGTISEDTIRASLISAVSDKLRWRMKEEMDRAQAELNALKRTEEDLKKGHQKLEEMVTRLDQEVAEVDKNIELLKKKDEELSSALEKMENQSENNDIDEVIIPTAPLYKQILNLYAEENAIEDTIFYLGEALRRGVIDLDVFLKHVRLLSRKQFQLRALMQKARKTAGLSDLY
#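 Fluorescence polarization binding of Tsg101 binding domain (10 uM final) to FITC-labeled PTAP peptide (50 nM final) in HEPES pH 7.5 buffer with NaCl, Tween 20, EDTA, TCEP. Compounds added before peptide; binding 20 min at RT.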
# KB-V1 MDR tox: qHTS assay for MDR1-selective chemotherapeutics: Primary screen using the drug-selected MDR subline cells KB-V1; KB-V1 MDR cells viability, CellTiter-Glo, 72 h; Potency, µM (titrated, usually from 46.1 µM), actives largely listed as cytotoxic; actives 3.4% (n = 400,000); AID 1347076, 2019; note: % is set by controls: 0 for no effect and ±100 for the full control effect; nearly all actives have a fitted effect of over 60% in size
#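 Following 72 h at 37 degrees C with compound, KB-V1 cell viability was read by CellTiter-Glo luminescence, medium being phenol-red-free DMEM plus 10% FBS; concentration-response parameters came from normalized, curve-fitted qHTS data.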
# MCF10A rereplic: A quantitative high throughput screen for small molecules that induce DNA re-replication in MCF 10a normal breast cells | Potency, µM (top dose mostly 46.1 µM), inactives show at the top dose activity, positive = re-replication, most hits filed as activators | actives 2.9% (n = 350,000) | MCF 10A DNA re-replication, Hoechst nuclear intensity, 48 h | AID 624296, 2012; note: % of control where 0% means no effect; nearly all actives have a fitted effect of over 50% in size
# Numbers without * were called inactive; i = inactive; ? = inconclusive; . = no result given; [ ] = another dose, or the depositor's remark. Unless noted, calls come from the whole dose curve; as a rule, active = well fitted curve in the direction sought with a large enough effect; inconclusive = small, poorly fitted or top-dose-only effect, or another doubt; inactive = no such curve, though single readings can be large; an effect the other way counts as inactive or inconclusive. Potency is the fitted concentration of half-maximal effect.
SMILES,PINK1 modulator,KB-3-1 tox,SW480 rerep,PTAP TSG101 blk,KB-V1 MDR tox,MCF10A rereplic
Cc1cccc(NC(=O)c2oc3ccc(S(=O)(=O)N(C)C4CCCCC4)cc3c2C)c1C,1%,.,.,.,.,.
O=c1[nH]c(=O)n(-c2ccccc2)c2c1C(C(F)(F)F)(C(F)(F)F)N=C(CCC1CCCCC1)N2,16%,i,?,-2%,5.2µM*,16µM*
O=C(NCCC1CCCCN1S(=O)(=O)c1ccc(F)cc1)C(=O)Nc1ccccc1F (stereo not drawn),6%,i,-256%,-3%,i,-5%
COc1ccc(C(=O)N2CCN(c3cccc(Cl)c3)CC2)cc1,-2%,i,-1%,0%,21µM*,-1%
Cn1nc(NC(=O)C(F)(F)F)c2ncc(-c3ccccc3)nc21,-1%,i,.,.,18µM*,.
Cc1occc1C(=O)N/N=C/c1c(O)ccc2ccccc12,9%,6.5µM*,0.52µM*,-2%,?,?
O=C(O)c1ccccc1NS(=O)(=O)c1cccc(-n2sc3ccccc3c2=O)c1,1%,i,?,-3%,?,15µM*
COc1ccccc1NS(=O)(=O)c1ccc(C(=O)NCCCN2CCOCC2)cc1,-3%,i,8.2µM*,-1%,i,-7%
O=S1(=O)CCO[C@H]2CCCC[C@@H]2N1Cc1ccc(Cl)cc1,.,i,.,.,?,.
Cc1cc(Cl)n2c(nc3ccccc32)c1C#N,-1%,i,21µM*,0%,?,?
O=C(N/N=C\c1c(O)ccc2ccccc12)c1ccc(O)cc1,0%,i,?,0%,i,-1%
COc1ccccc1N1CCN(C(=O)c2cc3c(=O)n(C)c4ccccc4c3s2)CC1,0%,i,.,.,?,.
CCN(CC)C(=O)Cn1c(C)c(/C=C/c2cc[n+](C)cc2)c2ccccc21,-2%,i,-2%,?,i,11%
Cc1cc(NS(=O)(=O)c2cn(C)c(C)n2)ccc1Br,-5%,?,.,.,i,.
CN(C)c1ccc(/C=C/c2ncnc3ccccc23)cc1,?,i,.,.,i,.
CCc1ccc2nc(N(CCCN(C)C)C(=O)c3ccc(C(=O)c4ccccc4)cc3)sc2c1,-2%,23µM*,17%,1%,i,?
COc1ccc(CN(CCC(c2ccc3c(c2)OCO3)c2ccccc2OC)C(C)=O)cc1 (stereo not drawn),-1%,.,.,.,.,.
Cc1cccc(N2CCN(S(=O)(=O)c3ccc(-c4ccc(=O)[nH]n4)o3)CC2)c1C,1%,i,?,1%,i,21µM*
COc1ccc(NS(=O)(=O)c2cc(Br)cc3c2N(C(C)=O)CC3)cc1,3%,4.1µM*,6.5µM*,0%,9.2µM*,18µM*
CNc1nc(-c2ccc3c(c2)CCN3C(=O)c2cccc(F)c2)cs1,3%,15µM*,15µM*,-2%,i,26%
O=C(c1ccccc1F)N1CCCC(c2ccccc2)C1 (stereo not drawn),-1%,i,1%,1%,23µM*,6%
O=C(CN1Cc2ccccc2OC(c2ccsc2)C1)NCc1ccc2c(c1)OCO2 (stereo not drawn),-1%,.,.,.,.,.
COc1ccc2nc3sc(C(=O)NCCCN4CCc5ccccc5C4)cc3cc2c1,?,i,?,-2%,5.8µM*,?
